The values that follow come from PubChem BioAssay (NCI).

Where “and” joins values, the source holds several entries; their conditions need not be identical. Identical values can stand only once. Compounds without any hit were thinned out: in the full panel of roughly 83,000, 20% have a hit.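 In brief: 96-well plates, 48 h treatment, single concentration, percent growth endpoint.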 Calls of active or inactive are those of the source. How the source made its calls: active means growth percent below 10; inactive means the rest.

The assay has as its system MDA-MB-468 breast. In words: NCI-60 one-dose screen, 48 h (100 = growth as untreated, 0 = no growth, -100 = all killed). The note with it: 10 µM unless noted.
For `COc1ncc(-c2ccc3ncnc(Nc4cccc(Cl)c4)c3c2)cc1N(S(C)(=O)=O)S(C)(=O)=O`, the growth was -3.15% (active). With `Cc1cccc(/C=C\C(=O)c2ccc(Cl)cc2)c1` the figure was 106% (inactive) and 90.9% (inactive); with `COc1ccc2c(c1)CC=C1[C@@H]2CC[C@]2(C)C(=O)/C(=N/O)C[C@@H]12`, 63.2% (inactive); with `O=C1CCC(=O)N1C1CCCCC1`, 97% (inactive). With `CCN1CCN(Cc2ccc(Cc3ncc(F)c(-c4cc(F)c5nc(C)n(C(C)C)c5c4)n3)nc2)CC1` the figure was 80.6% (inactive); with `CC(C)(C)c1cc(/C=N/NC(=O)c2ccccc2NC(=O)c2cccs2)c(O)c(C(C)(C)C)c1`, 25.3% (inactive). Take `CC/C(=C(/c1ccc(Cl)cc1)c1ccc(OCCN2CCCCC2)cc1)c1ccc(OC)cc1`: the growth is 26.5% (inactive). The value for `O=C(CCN1C(=O)/C(=C/c2ccccc2)SC1=S)N1CCOCC1` was 51.9% (inactive); that for `COc1ccc(-c2nnc(SCC(=O)Nc3ccc(C(=O)/C=C/c4ccc(Cl)cc4)cc3)n2-c2ccccc2)cc1` was 97.9% (inactive). With `c1cc2ccc1CNCCN1CCNCc3ccc(cc3)Oc3ccc(cc3)CNCCN(CCNCc3ccc(cc3)O2)CCNCc2ccc(cc2)Oc2ccc(cc2)CNCC1` the figure was -77.6% (active).

As to `O=C(Nc1cc(Cl)cc2c1-c1ccc(Cl)cc1C2O)C(Cl)Cl` (stereo not given), the growth was -3.77% (active). With `COc1cc2nc(-c3ccc(C(F)(F)F)cc3)cc(OCCN3CCC(O)CC3)c2cc1OC` the figure was 81.1% (inactive). Regarding `CCN(CC)c1ccc2c(c1)Oc1nc(N)c(C#N)c(N)c1C2Sc1ccc(SC)cc1` (stereo not given), the growth is -37.4% (active). The value for `Clc1ccc(/C=C2\CCCC3=C2N=C2SC=NN2C3c2ccc(Cl)cc2)cc1` (stereo not given) was 90.4% (inactive); that for `COc1cc(-c2nc(-c3nc4ccccc4[nH]3)cc3c2[nH]c2ccccc23)cc(OC)c1OC` was 42.1% (inactive); that for `NS(=O)(=O)c1cccc(Nc2nc(SCC(=O)c3ccc([N+](=O)[O-])cc3)nc3ccccc23)c1` was 0.252% (active). The value for `CN(CCCCCCCCNc1ccnc2ccccc12)Cc1ccc(-c2ccc(-c3ccc(C#N)cc3)s2)cc1` was -50.4% (active); that for `Fc1ccc(CNc2c3ccccc3nc3ccccc23)cc1` was 11.5% (inactive); that for `COC(=O)c1c2c(c(C)[n+]([O-])c1C)C(=O)C(NCc1cccc(OC)c1)=CC2=O` was -21.3% (active). The value for `CN1CCN(CCCOc2cccc3nc(Nc4ccc(F)c(F)c4)ccc23)CC1` was -67.3% (active); that for `O=c1c2cnn(-c3ccccc3)c2n2c(CN3CCOCC3)nnc2n1-c1ccccc1` was 116% (inactive); that for `CCc1ccccc1-n1c(N)c(C#N)c(-c2ccc(N(C)C)cc2)c(C#N)c1=O` was 116% (inactive). As to `Cc1ccc(NC2=C(Cl)C(=O)c3nc(C)ccc3C2=O)cc1`, the growth was -81.9% (active). In the case of `CSc1nc2c(c(=O)[nH]1)C(c1ccc(C)cc1)C=C(C(=O)O)N2` (stereo not given), the growth is 114% (inactive). As to `CCN(CC)CC(O)c1cc(-c2ccc(Cl)cc2)nc2cc(Cl)ccc12` (stereo not given), the growth is -76.9% (active). Consider `O=C(O)CC(C(=O)O)/C(=C\c1ccccc1)c1ccccc1` (stereo not given), for which the growth was 88.1% (inactive). The value for `O=C(O)Cc1ccc2c(c1)Cc1cccnc1O2` was 97.1% (inactive); that for `CCCCCCCCOC(=O)c1ccccn1` was 107% (inactive).

With `COc1ccc(/C=C2\CN(C(=O)CCN3CCC(=NO)CC3)C/C(=C\c3ccc(OC)cc3)C2=O)cc1`, the growth is -27.5% (active). With `Cc1cc2cc3cc(C)c(N(C)C)cc3nc2cc1N(C)C` the figure was 23.9% (inactive); with `COC1CCN(Cc2ccc3c(NNC(=O)c4cnccn4)nc4cc(F)ccc4n23)C1` (stereo not given), -32.1% (active).

Turning to `O=C(CSc1nc2sc3c(c2c(=O)n1-c1ccc(Cl)cc1)CCCC3)Nc1nc(-c2cccc(Br)c2)cs1`, the growth was 65.1% (inactive). As for `Cc1ccc2c(c1)sc(-c1ccc(N(C)C)cc1)[n+]2C`, the growth was -11.3% (active).

On to `CC(C)c1ccc(C(=O)OC(=O)c2ccc(C(C)C)cc2)cc1`, for which the growth was 110% (inactive). With `C#C[C@]1(O)CC[C@H]2[C@@H]3CC=C4c5sc(Nc6cccc(F)c6)nc5CC[C@]4(C)[C@H]3CC[C@@]21C` the figure was 3.86% (active); with `COCCn1cc(-c2csc(-c3c[nH]c4ccc(Br)cc34)n2)c2cccnc21`, 0.403% (active). The value for `CC(=O)c1ccc(NC(=O)Nc2ccc(S(=O)(=O)Nc3ccc(Cl)nn3)cc2)cc1` was 107% (inactive); that for `Nc1nc(N)c(N=Nc2ccccc2)c(-c2ccccc2)n1` was 8.67% (active); that for `O=C1/C(=C/c2ccc(O)cc2)Oc2ccc(Cl)cc21` was 131% (inactive). With `C=C(C)[C@@H]1CC[C@]2(C(=O)NCCCN(CCC#N)CCC#N)CC[C@]3(C)[C@H](CC[C@@H]4[C@@]5(C)CCC(=O)C(C)(C)[C@@H]5CC[C@]43C)[C@@H]12` the figure was 116% (inactive) and 90.6% (inactive).
